# Test results taken from paper PMC7862700, “An all-to-all approach to the identification of sequence-specific readers for epigenetic DNA modifications on cytosine”.
# Columns and labels:
# Experiment in all cases: DAPPL (digital affinity profiling via proximity ligation, sequencing); 10 mM Tris-HCl pH 7.5, 50 mM NaCl, 1 mM DTT, 4% glycerol, room temperature, 30 min; GST-TFs on glutathione beads, 16-mer random dsDNA library, 0.1% formaldehyde crosslink after washing; high values mean tight binding
# Conditions in all cases: protein: recombinant; tags: N-terminal GST; dsDNA, one strand shown
# FLI1 = target: T1, FLI1 (Homo sapiens, UniProt Q01543 1-452)
# T1 sequence: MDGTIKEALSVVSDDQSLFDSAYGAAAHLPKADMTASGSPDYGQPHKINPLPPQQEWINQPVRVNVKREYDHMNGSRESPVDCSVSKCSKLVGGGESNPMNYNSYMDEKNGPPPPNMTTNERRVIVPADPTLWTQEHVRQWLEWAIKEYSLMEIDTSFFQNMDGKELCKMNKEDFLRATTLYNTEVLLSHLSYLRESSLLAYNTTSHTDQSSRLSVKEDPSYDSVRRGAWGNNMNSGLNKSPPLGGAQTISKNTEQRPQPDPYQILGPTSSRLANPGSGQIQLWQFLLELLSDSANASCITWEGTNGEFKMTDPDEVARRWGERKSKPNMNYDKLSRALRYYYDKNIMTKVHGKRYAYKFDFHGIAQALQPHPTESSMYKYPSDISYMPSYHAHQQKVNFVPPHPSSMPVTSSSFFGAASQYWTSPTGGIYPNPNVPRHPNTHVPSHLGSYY
# Outline: (§1)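 A tag-only sample was pooled with DNA-barcoded human transcription factors that had been expressed in yeast as GST fusions and captured on glutathione beads. The pools were incubated for 30 min at room temperature with 200 nmole of a random double-stranded 16-mer DNA library in Tris/NaCl/DTT/glycerol buffer, then washed, crosslinked with 0.1% formaldehyde, proximity-ligated (BsaI/T4 ligase, 1 h, 37 °C), PCR-amplified and sequenced on an Illumina NextSeq500. Binding signal is each hexamer's read frequency for a factor divided by its frequency for the tag-only sample.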
# ELK1 = target: T2, ELK1 (Homo sapiens, UniProt P19419 1-428)
# T2 sequence: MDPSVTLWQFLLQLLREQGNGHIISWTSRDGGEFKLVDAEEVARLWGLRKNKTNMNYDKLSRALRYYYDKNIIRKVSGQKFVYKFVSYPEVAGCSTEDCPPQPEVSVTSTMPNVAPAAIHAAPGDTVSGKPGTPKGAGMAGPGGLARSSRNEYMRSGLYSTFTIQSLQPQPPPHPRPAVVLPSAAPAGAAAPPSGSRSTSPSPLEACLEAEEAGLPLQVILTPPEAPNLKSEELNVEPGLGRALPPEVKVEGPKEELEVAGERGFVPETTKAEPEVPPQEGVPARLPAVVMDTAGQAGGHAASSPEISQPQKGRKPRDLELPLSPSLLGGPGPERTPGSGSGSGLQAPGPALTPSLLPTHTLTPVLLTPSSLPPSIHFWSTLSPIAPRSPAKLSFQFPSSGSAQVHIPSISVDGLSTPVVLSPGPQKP
# Outline: as §1
# GABPA = target: T3, GABPA (Homo sapiens, UniProt Q06546 1-454)
# T3 sequence: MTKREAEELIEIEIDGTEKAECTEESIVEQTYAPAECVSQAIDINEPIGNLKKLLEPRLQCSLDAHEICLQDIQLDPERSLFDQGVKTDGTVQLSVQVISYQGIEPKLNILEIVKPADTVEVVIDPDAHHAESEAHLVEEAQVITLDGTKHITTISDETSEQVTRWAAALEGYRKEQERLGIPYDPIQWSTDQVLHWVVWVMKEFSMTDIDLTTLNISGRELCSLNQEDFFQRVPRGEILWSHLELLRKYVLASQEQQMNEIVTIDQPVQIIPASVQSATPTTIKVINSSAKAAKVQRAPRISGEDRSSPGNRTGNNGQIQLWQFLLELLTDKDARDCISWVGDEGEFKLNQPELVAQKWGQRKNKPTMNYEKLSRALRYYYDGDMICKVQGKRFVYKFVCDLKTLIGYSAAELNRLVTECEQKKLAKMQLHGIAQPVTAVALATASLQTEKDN
# Outline: as §1
# ERG = target: T4, ERG (Homo sapiens, UniProt P11308 1-479)
# T4 sequence: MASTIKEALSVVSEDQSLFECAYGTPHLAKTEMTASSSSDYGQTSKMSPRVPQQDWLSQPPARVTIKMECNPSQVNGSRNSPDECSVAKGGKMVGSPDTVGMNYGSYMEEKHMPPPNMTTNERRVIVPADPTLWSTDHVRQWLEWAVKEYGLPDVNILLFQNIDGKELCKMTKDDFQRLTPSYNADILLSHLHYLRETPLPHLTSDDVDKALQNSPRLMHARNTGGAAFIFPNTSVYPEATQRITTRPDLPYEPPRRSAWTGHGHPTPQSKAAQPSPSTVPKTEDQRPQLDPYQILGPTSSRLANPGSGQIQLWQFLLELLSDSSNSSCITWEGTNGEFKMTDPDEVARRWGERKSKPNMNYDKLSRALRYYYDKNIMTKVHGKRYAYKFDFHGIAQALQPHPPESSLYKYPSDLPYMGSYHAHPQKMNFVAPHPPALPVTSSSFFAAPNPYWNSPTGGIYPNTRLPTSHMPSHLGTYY
# Outline: as §1
# ELF1 = ELF1 (Homo sapiens, UniProt P32519 1-619)
# Chain of ELF1 (P32519 whole entry): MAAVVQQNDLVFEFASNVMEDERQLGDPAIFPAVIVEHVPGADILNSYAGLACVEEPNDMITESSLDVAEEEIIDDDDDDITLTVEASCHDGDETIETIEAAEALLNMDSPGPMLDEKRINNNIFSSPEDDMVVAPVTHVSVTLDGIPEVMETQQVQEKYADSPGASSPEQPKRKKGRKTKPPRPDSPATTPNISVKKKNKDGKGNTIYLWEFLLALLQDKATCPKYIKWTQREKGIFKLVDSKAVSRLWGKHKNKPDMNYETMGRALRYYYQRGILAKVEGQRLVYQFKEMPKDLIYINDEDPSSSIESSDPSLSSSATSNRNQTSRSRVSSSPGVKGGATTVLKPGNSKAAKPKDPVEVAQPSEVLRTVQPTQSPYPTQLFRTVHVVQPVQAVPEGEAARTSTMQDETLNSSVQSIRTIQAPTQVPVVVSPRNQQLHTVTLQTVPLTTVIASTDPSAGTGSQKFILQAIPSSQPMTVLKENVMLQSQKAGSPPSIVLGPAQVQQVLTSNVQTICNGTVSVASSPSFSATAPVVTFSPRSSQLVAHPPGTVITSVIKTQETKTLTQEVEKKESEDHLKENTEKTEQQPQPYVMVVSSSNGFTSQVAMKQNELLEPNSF
# Outline: as §1
# EHF = target: T5, EHF (Homo sapiens, UniProt Q9NZC4 1-300)
# T5 sequence: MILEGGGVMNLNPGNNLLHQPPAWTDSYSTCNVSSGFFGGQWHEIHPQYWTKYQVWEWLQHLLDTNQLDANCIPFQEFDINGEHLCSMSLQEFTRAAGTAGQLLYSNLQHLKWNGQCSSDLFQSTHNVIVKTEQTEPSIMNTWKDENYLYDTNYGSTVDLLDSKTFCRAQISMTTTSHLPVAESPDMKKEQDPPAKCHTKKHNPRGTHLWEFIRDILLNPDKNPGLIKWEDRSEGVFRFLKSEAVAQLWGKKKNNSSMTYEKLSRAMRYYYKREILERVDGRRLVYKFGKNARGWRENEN
# Outline: as §1
# SPI1 = SPI1 (Homo sapiens, UniProt P17947 1-270)
# Outline: as §1
# SPIB = SPIB (Homo sapiens, UniProt Q01892 1-262)
# Chain of SPIB (Q01892 whole entry): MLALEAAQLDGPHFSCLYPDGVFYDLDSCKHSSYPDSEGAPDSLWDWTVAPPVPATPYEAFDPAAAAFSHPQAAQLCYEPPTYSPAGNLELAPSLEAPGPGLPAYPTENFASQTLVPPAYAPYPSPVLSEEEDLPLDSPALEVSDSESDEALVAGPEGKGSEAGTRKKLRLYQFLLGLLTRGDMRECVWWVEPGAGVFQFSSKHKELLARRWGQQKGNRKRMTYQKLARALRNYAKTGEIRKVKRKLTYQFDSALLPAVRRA
# Outline: as §1
# ELK3 = target: T6, ELK3 (Homo sapiens, UniProt P41970 1-407)
# T6 sequence: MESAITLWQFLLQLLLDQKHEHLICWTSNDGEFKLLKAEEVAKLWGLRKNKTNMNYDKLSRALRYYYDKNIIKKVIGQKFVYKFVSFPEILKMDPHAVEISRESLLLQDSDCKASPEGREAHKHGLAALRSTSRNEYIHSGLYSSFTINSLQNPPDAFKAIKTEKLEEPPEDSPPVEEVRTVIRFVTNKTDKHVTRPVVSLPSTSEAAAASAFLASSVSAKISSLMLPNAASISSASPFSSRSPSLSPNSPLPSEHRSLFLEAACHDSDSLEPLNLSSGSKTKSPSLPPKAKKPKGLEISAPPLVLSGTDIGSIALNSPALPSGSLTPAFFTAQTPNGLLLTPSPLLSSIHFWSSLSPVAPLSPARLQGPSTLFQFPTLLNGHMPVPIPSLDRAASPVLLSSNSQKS
# Outline: as §1
sequence,measurement,setting,value
TTGATG,binding signal,FLI1,"1.45 fold enrichment (6-mer frequency, TF over GST control)"
same,binding signal,ELK1,"1.82 fold enrichment (6-mer frequency, TF over GST control)"
same,binding signal,GABPA,"1.72 fold enrichment (6-mer frequency, TF over GST control)"
same,binding signal,ERG,"1.61 fold enrichment (6-mer frequency, TF over GST control)"
same,binding signal,ELF1,"1.64 fold enrichment (6-mer frequency, TF over GST control)"
same,binding signal,EHF,"1.65 fold enrichment (6-mer frequency, TF over GST control)"
same,binding signal,SPI1,"1.51 fold enrichment (6-mer frequency, TF over GST control)"
same,binding signal,SPIB,"1.62 fold enrichment (6-mer frequency, TF over GST control)"
same,binding signal,ELK3,"1.52 fold enrichment (6-mer frequency, TF over GST control)"
